Screens deposited in PubChem by several laboratories.
Mcl1 Bid PPI: disrupts binding of human Mcl-1 to Bid peptide. AID 1021. Q07820. TR-FRET Mcl-1/Bid-Dy647 peptide binding, 1536-well. 220,000 compounds, 0.97% hits. inhibition, % at 21.7 µM;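 active means compounds that cut the binding signal by more than half at the single screening dose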;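 further: His-tagged Mcl-1 with europium anti-His antibody binding Bid BH3 peptide; 0% = Mcl-1 plus peptide wells and 100% = peptide-only wells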
14-3-3 Bad PPI: disrupts binding of bovine 14-3-3 zeta to phospho-Bad peptide | inhibition, % at 21.7 µM | AID 781 | 220,000 compounds, 0.71% hits | TR-FRET 14-3-3zeta/Dy647-pBad peptide displacement, 1 h;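 active means inhibition above about 70%, limit read from the data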;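 further: 0% = full 14-3-3 plus peptide FRET controls and 100% = background without 14-3-3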
Target sequence (P63103 whole entry, looked up): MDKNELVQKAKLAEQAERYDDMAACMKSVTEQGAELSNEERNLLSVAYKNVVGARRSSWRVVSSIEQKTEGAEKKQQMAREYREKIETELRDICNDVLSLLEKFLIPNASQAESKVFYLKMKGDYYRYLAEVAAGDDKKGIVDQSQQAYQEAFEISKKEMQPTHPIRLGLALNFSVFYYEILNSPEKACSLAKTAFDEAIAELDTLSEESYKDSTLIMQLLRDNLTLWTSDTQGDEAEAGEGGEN
Mcl-1 Bim block: human Bim-Mcl-1 interaction inhibition. Q07820. 190,000 compounds, 0.1% hits. inhibition, % at 10 µM. AID 1009. Bead-based flow cytometry, Bim peptide-Mcl-1 binding; in the data active means inhibition above about 40%;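 further: 0% = no compound tracer wells and 100% = peptide blocker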
Mcl1 Noxa PPI: disrupts binding of human Mcl-1 to Noxa peptide; 220,000 compounds, 1.5% hits; TR-FRET Mcl-1/Noxa peptide binding, 2 h; Q07820; inhibition, % at 21.7 µM;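 active means compounds that cut the protein-peptide binding signal by more than 50% relative to plate controls in a single-dose test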;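 further: His-tagged Mcl-1 with rhodamine Noxa BH3 peptide and terbium anti-His antibody; 0% = Mcl-1 plus Noxa peptide wells and 100% = peptide-only wells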
NCF1 inh: blocks human p47phox regulatory protein of NADPH oxidases; P14598; p47phox/p22phox peptide binding, fluorescence polarization, 2 h; inhibition, % at 24.7 µM; 220,000 compounds, 0.53% hits;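 active means inhibition above about 30%, limit read from the data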;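 further: 0% = p47phox with labelled peptide and 100% = labelled peptide alone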
Calpain2 inh: calpain II (pig) inhibition. inhibition, % at 16 µM. 220,000 compounds, 0.37% hits. purified calpain II, fluorogenic peptide substrate, 30 min;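 active means inhibition above about 50%, limit read from the data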
Numbers without * were called inactive; . = no result given; + = active, no number; [ ] = another dose, or the depositor's remark. The list is not random: actives were taken first. Their share in the collection is about 3.4%.

SMILES	Mcl1 Bid PPI	14-3-3 Bad PPI	Mcl-1 Bim block	Mcl1 Noxa PPI	NCF1 inh	Calpain2 inh
COc1ccc2c(CC(=O)Nc3ccc(OC)nc3)coc2c1	-23	-10	0	-8	35*	-7
CCN1CCN(Cc2ccc(NC(=O)c3cc(NC(=O)C4=NN(c5ccccc5)C(=O)C4)cc(OC)c3)cc2C(F)(F)F)CC1	-39	60	.	69*	-7	-56
CCn1c(CSc2nc3ccccc3s2)nc2ccccc21	-18	-2	2	10	-25	-28
CCC(=O)OC1(C#CCOc2ccc(OC)cc2)CCN(C)CC1	53*	33	4	10	-3	9
O=C(NNC(=O)c1ccccc1Cl)c1ccccc1Cl	95*	-7	.	-15	-10	11
CCNc1nc(Oc2ccc(=O)[nH]n2)nc(N2CCOCC2)n1	2	5	-4	5	-24	-30
COc1cc(OC)cc(C(=O)N[C@H](C(=O)OCC(=O)NC(=O)c2cccn2C)C(C)C)c1	92*	-13	0	16	-7	-23
Cc1cc(C)cc(-n2c(SCC(=O)NCc3ccc4c(c3)OCO4)nc3ccccc3c2=O)c1	-83	2	-6	10	-21	10
CN1CCN(c2ccccc2NC(=O)c2cc(Br)ccc2Cl)CC1	-50	-3	-5	17	-7	30
CCC(C)(C)n1nnnc1C(c1ccc(O)cc1)N1CCc2ccccc2C1 (stereo unspecified)	-11	-1	-2	59*	3	-10
CC(C)NC(=O)c1cc(=O)n(C)c(=O)n1C	-12	88*	-1	-18	5	-55
Cc1nc(N)sc1-c1csc(NCc2ccccc2)n1	-19	-8	-2	-12	-28	-84
C1=CC2CC1CC2CN1CCN(Cc2ccccc2)CC1 (stereo unspecified)	61*	46	5	-6	-2	-21
O=C(Cc1c(Cl)cccc1Cl)OCC(=O)N1CCc2ccccc2C1	78*	3	-4	6	-2	11
Cc1nc2scc(-c3ccc(C(C)C)cc3)c2c(=O)n1N	-21	-3	-1	6	-7	42
Cc1cc(OCc2nnc(SC(C)C(=O)O)n2Cc2ccccc2)ccc1Cl (stereo unspecified)	9	-3	0	22	2	-58
COc1ccc(NC2=NCC(=O)N2Cc2cccs2)cc1	17	75*	2	32	4	9
CNC1=C([N+](=O)[O-])CC([N+](=O)[O-])=C(N2CCNCC2)N1C	-14	-3	2	-15	-5	41
COc1ccc(C(=O)NNC(=O)c2ccncc2)cc1	-11	-6	-4	61*	-33	-2
COc1ccc(CNC(=O)C/C(C)=N/NC(=O)COc2cccc(C)c2)cc1	-14	-13	1	6	-9	-3
Cc1cc2nc3c(=O)n(C4CCCCC4)c(=O)[nH]c3nc2cc1N	-87	4	13	-120	-16	-57
Clc1cc2c(c(CSc3nc4ccccc4n4cccc34)c1)OCOC2	-35	-7	.	-26	-14	-26
CCCCC(c1nnnn1Cc1ccco1)N1CCN(C(=O)c2ccco2)CC1 (stereo unspecified)	2	85*	0	17	-7	9
O=C(O)c1ccccc1-c1ccc(/C=c2\sc3nc4cc(Br)cnc4n3c2=O)o1	78*	36	-2	91*	-13	-83
O=[N+]([O-])c1cccc(N=Cc2sc3ccccc3c2O)c1	38	84*	0	59*	21	-11
SMILES	Mcl1 Bid PPI	14-3-3 Bad PPI	Mcl-1 Bim block	Mcl1 Noxa PPI	NCF1 inh	Calpain2 inh
CC(=O)Nc1ccc(S(=O)(=O)NC2(C(F)(F)F)C(=O)Nc3c2c(=O)[nH]c(=O)n3Cc2ccco2)cc1 (stereo unspecified)	-39	4	-7	56*	5	13
CC(C)(C)n1nnnc1C(c1ccccc1)N1CCc2ccccc2C1 (stereo unspecified)	-20	-4	-2	-4	-11	9
COc1cc(OC)cc(C(=O)Nc2ccc3c(c2)COC3=O)c1	1	3	-2	8	-17	60*
CCOC(=O)CCC(=O)Nc1ccc(S(=O)(=O)N2CCCC2)cc1	-8	-8	-4	-17	-8	-28
O=C(c1ccc([N+](=O)[O-])cc1)N1CCC(Cc2ccccc2)CC1	5	-1	0	8	-3	10
Cn1c(=O)c2cc(S(=O)(=O)Nc3cc(C(=O)O)cc(C(=O)O)c3)ccc2n(C)c1=O	-25	-3	46*	2	-4	3
